This is an account of results in PubChem BioAssay.

For part of these data: Entries with a potency or affinity are not part of this list. Activity calls are given as the source filed them.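 How the source made its calls, unless noted: active means fitted half-maximal concentration within 10 nM to 100 µM, steepness 0.5 to 2, significant signal drop, low assay interference; inactive means the rest.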

In experiment [1] the target is Cell division control protein 42 homolog (Homo sapiens) (UniProt P60953). In words: activated mutant Cdc42 GTP-binding inhibitors, dose response, biochemical, multiplex bead flow cytometry, Bodipy-FL-GTP (AID 1333;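 active means fitted half-maximal concentration within the tested dose range, moderate curve steepness, a statistically real signal drop, and little compound fluorescence or tag-binding interference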). For orientation: Flow cytometry measures light scatter and fluorescence of single cells or particles in a stream.
Experiment [2] shares this target. In words: wildtype Cdc42 GTP-binding inhibitors, dose response, biochemical, multiplex bead flow cytometry, Bodipy-FL-GTP (AID 1334;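 active means fitted half-maximal concentration within the tested range, moderate curve steepness, significant signal drop, and little compound fluorescence or bead-linkage interference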). Particulars: bead-based flow cytometry, Bodipy-FL-GTP binding to GST-Cdc42; at 100 µM (top of the series) unless noted.
The target in experiment [3] is GTPase HRas (Homo sapiens) (UniProt P01112). In words: inhibitors of GTP binding to wildtype Ras, dose response, biochemical, multiplex bead flow cytometry (AID 1335). The settings on record: bead-based flow cytometry, Bodipy-GTP binding to GST-Ras; at 100 µM (top of the series) unless noted.
The test system of experiment [4] is Ras-related protein Rab-7a (dog), GTP binding. In words: Rab7 GTP binding inhibitors, potency, dose response, biochemical, wildtype, multiplex bead flow cytometry (AID 1336; call rule not given here).
The target of experiment [5] is Ras-related C3 botulinum toxin substrate 1 (Homo sapiens) (UniProt P63000). In words: wildtype Rac1 GTP binding inhibitors, dose response, biochemical, multiplex bead flow cytometry (AID 1340;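 active means dose curve with midpoint inside tested range, moderate steepness, plateau gap beyond fit error, low compound glow and bead-link interference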). The settings on record: GST-Rac1 beads, Bodipy-FL-GTP binding; at 100 µM (top of the series) unless noted.
Experiment [6] has as its target GTPase HRas (Homo sapiens) (UniProt P01112). In words: activated Ras mutant GTP binding inhibitors, dose response, biochemical, multiplex bead flow cytometry (AID 1341;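 active means dose-response curve with midpoint inside the tested range, moderate steepness, significant amplitude and little compound fluorescence or bead-attachment interference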;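 further: GST-tagged constitutively activated Ras mutant immobilized on beads and multiplexed with other GTPases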).

Cell division control protein 42 homolog (Homo sapiens), sequence (P60953 whole entry, looked up): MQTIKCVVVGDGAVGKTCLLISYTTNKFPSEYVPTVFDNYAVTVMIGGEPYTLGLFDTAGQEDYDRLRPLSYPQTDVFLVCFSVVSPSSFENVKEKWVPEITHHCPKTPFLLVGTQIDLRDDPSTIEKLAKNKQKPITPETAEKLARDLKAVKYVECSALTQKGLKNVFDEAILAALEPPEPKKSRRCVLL
GTPase HRas (Homo sapiens), sequence (P01112 whole entry, looked up): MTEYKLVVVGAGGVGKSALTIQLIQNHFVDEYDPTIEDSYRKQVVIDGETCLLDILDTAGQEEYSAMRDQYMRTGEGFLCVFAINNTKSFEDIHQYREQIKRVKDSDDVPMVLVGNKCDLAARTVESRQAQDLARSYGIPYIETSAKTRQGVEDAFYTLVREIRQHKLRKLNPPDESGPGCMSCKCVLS

On to `Cc1c(C(=O)N/N=C/c2ccc(-c3ccccc3[N+](=O)[O-])o2)sc(N)c1C#N`, for which the compound was called inactive in experiment [1], in experiment [4] and in experiment [6]. Besides, the fluorescence, percent of control (lower = inhibition) in experiment [2] is 37.4%. In experiment [3], this compound registered a GTP binding, percent of control of 49.1%. The same compound displayed a GTP binding signal, raw median fluorescence (lower = inhibition) (MCF (arbitrary fluorescence units)) in experiment [5] of 157.
In the case of `Cc1ccccc1CSCc1ccc(C(=O)O)o1`, the compound was classed as inactive in experiment [1], in experiment [4] and in experiment [6]. The fluorescence, percent of control (lower = inhibition) in experiment [2] was found to be 61.3%. The GTP binding, percent of control in experiment [3] was 89.8%. The compound also had a GTP binding signal, raw median fluorescence (lower = inhibition) (MCF (arbitrary fluorescence units)) in experiment [5] of 30.2.
Regarding `O=C(Cc1ccc(Nc2nc(=S)[nH]c3ccccc23)cc1)NC1CCCCC1`, the call in experiment [1], in experiment [4] and in experiment [6] was inactive. The fluorescence, percent of control (lower = inhibition) in experiment [2] was found to be 25.9%. For the same compound, the GTP binding, percent of control in experiment [3] was found to be 61.6%. This compound gave a GTP binding signal, raw median fluorescence (lower = inhibition) (MCF (arbitrary fluorescence units)) in experiment [5] of 153.
Take `O=c1c2ccccc2nc2c3ccccc3c(NCc3ccco3)nn12`: the compound was classed as inactive in experiment [1], in experiment [4] and in experiment [6]. Also, the fluorescence, percent of control (lower = inhibition) in experiment [2] stood at 80.4%. Further, the GTP binding, percent of control in experiment [3] was 122%. In experiment [5], this compound had a GTP binding signal, raw median fluorescence (lower = inhibition) (MCF (arbitrary fluorescence units)) of 144.
Take `O=C(O)c1cn(CCOc2ccccc2Cl)c2ccccc12`: the result in experiment [1], in experiment [4] and in experiment [6] was inactive. Besides, the fluorescence, percent of control (lower = inhibition) in experiment [2] came out at 99.8%. Besides, the GTP binding, percent of control in experiment [3] was 110%. This compound yielded a GTP binding signal, raw median fluorescence (lower = inhibition) (MCF (arbitrary fluorescence units)) in experiment [5] of 86.
Take `Cc1ccc(OCCn2cc(C(=O)O)c3ccccc32)cc1C`: the compound was classed as inactive in experiment [1], in experiment [4] and in experiment [6]. The fluorescence, percent of control (lower = inhibition) in experiment [2] came out at 60.4%. The compound also registered a GTP binding, percent of control in experiment [3] of 85.4%. In experiment [5], this compound gave a GTP binding signal, raw median fluorescence (lower = inhibition) (MCF (arbitrary fluorescence units)) of 32.5.
For `Cc1ccc(/C=N/N(C)C2=NS(=O)(=O)c3ccccc32)o1`, the compound was classed as inactive in experiment [1], in experiment [4] and in experiment [6]. In experiment [2], the fluorescence, percent of control (lower = inhibition) was found to be 27.1%. In addition, the GTP binding, percent of control in experiment [3] was determined as 57.3%. The compound further returned a GTP binding signal, raw median fluorescence (lower = inhibition) (MCF (arbitrary fluorescence units)) in experiment [5] of 132.
Consider `N#C/C(=C/c1ccc(-c2ccccc2)o1)c1nc(-c2cccs2)cs1`, for which the result in experiment [1], in experiment [4] and in experiment [6] was inactive. Also, the fluorescence, percent of control (lower = inhibition) in experiment [2] came to 96.4%. In addition, in experiment [3], the GTP binding, percent of control came out at 107%. Further, the GTP binding signal, raw median fluorescence (lower = inhibition) (MCF (arbitrary fluorescence units)) in experiment [5] stood at 228.
Turning to `CCC(C)(C)c1ccc(OCCCC[n+]2ccccc2)c(C(C)(C)CC)c1`, the result in experiment [1], in experiment [4] and in experiment [6] was inactive. Besides, in experiment [2], the fluorescence, percent of control (lower = inhibition) was 32.7%. In experiment [3], this compound returned a GTP binding, percent of control of 78.7%. This compound also yielded a GTP binding signal, raw median fluorescence (lower = inhibition) (MCF (arbitrary fluorescence units)) in experiment [5] of 278.
Turning to `COc1ccc(C(CC(=O)O)NC(=O)c2cc3cc(Br)ccc3oc2=O)cc1OC` (stereo unspecified), the compound was classed as inactive in experiment [1], in experiment [4] and in experiment [6]. In experiment [2], the fluorescence, percent of control (lower = inhibition) stood at 31%. In experiment [3], this compound returned a GTP binding, percent of control of 78.7%. Also, the GTP binding signal, raw median fluorescence (lower = inhibition) (MCF (arbitrary fluorescence units)) in experiment [5] was determined as 213.
Consider `COc1ccc(CC(=O)c2ccccc2C(=O)O)cc1`, for which the compound was called inactive in experiment [1], in experiment [4] and in experiment [6]. In addition, the fluorescence, percent of control (lower = inhibition) in experiment [2] amounted to 153%. In experiment [3], this compound displayed a GTP binding, percent of control of 143%. This compound also gave a GTP binding signal, raw median fluorescence (lower = inhibition) (MCF (arbitrary fluorescence units)) in experiment [5] of 368.
`COc1ccc2nc(C)cc(SCC(=O)N/N=C/c3ccc(O)c(O)c3)c2c1`: the compound was called inactive in experiment [1], in experiment [4] and in experiment [6]. Also, the fluorescence, percent of control (lower = inhibition) in experiment [2] came to 35%. In experiment [3], the GTP binding, percent of control came to 75.8%. Further, the GTP binding signal, raw median fluorescence (lower = inhibition) (MCF (arbitrary fluorescence units)) in experiment [5] was 164.
`COc1cc2[nH]c(=S)nc(NCCCOC(C)C)c2cc1OC`: the compound was called inactive in experiment [1], in experiment [4] and in experiment [6]. The fluorescence, percent of control (lower = inhibition) in experiment [2] is 38.7%. Besides, in experiment [3], the GTP binding, percent of control turned out to be 50.6%. This compound displayed a GTP binding signal, raw median fluorescence (lower = inhibition) (MCF (arbitrary fluorescence units)) in experiment [5] of 116.
Consider `CCN1/C(=C/C=C/c2oc3ccc4ccccc4c3[n+]2CC)Oc2ccc3ccccc3c21`, for which the call in experiment [1], in experiment [4] and in experiment [6] was inactive. Further, in experiment [2], the fluorescence, percent of control (lower = inhibition) is 59.4%. In experiment [3], the GTP binding, percent of control worked out at 108%. The compound further returned a GTP binding signal, raw median fluorescence (lower = inhibition) (MCF (arbitrary fluorescence units)) in experiment [5] of 275.
For `O=C(Nc1cccc(Cl)c1)N1CCN(c2ncccn2)CC1`, the call in experiment [1], in experiment [4] and in experiment [6] was inactive. Moreover, the fluorescence, percent of control (lower = inhibition) in experiment [2] worked out at 47.5%. Moreover, the GTP binding, percent of control in experiment [3] came to 60.6%. The compound further had a GTP binding signal, raw median fluorescence (lower = inhibition) (MCF (arbitrary fluorescence units)) in experiment [5] of 201.
As to `Cc1ccccc1-c1nnc(NC(=O)c2ccc(N3C(=O)CCC3=O)cc2)s1`, the compound was called inactive in experiment [1], in experiment [4] and in experiment [6]. The fluorescence, percent of control (lower = inhibition) in experiment [2] stood at 48.6%. The GTP binding, percent of control in experiment [3] was determined as 65.8%. The compound also showed a GTP binding signal, raw median fluorescence (lower = inhibition) (MCF (arbitrary fluorescence units)) in experiment [5] of 236.
